Screening data (PubChem)
A selection: hits, their analogues and other compounds. The true share with any hit is near 6.7%.
C diff HTS: C. difficile growth inhibitors, primary screen, HTS. Clostridium difficile clinical isolate growth, OD600, 24 h; stronger effect = lower value. growth activity, negative = inhibition, % at 16 µg/mL (by protocol). hit rate 0.25% among 86,000. AID 1259249, 2017;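 active = mean growth activity at or below -80% and every replicate also at or below -80%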;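 also: 0% = DMSO wells and -100% = levofloxacin 16 µg/mL wells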
Pf Dd2 inh: P. falciparum Dd2 growth inhibitors, primary screen, SYBR Green fluorescence, single dose replicates; 72 h; stronger effect = lower value; activity change, % at 10 µM; hit rate 2.3% among 94,000; in the data active = activity change below about -80%
T cruzi growth: T. cruzi intracellular proliferation inhibitors, primary screen, cell-based, beta-gal Tulahuen parasites, NIH3T3 host, luminescence; AID 624255, 2012; hit rate 5.9% among 77,000; T. cruzi beta-gal in NIH3T3, GalScreen luminescence, 90 h; inhibition, % at 8.34 µM;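 active = mean inhibition above about 93%, with at least 55% of replicates each passing it, limit read from the data, passing the limit was not always enough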
* hit, by the source's call; u = inconclusive; x = no result given.

SMILES	C diff HTS	Pf Dd2 inh	T cruzi growth
C[C@H]1CN([C@@H](C)CO)C(=O)c2cc(NC(=O)Nc3ccc(F)cc3)ccc2O[C@@H]1CN(C)C(=O)Nc1cccc2ccccc12	-4	-23	x
CC=Cc1ccc2n(c1=O)C[C@@H]1[C@@H](CO)[C@H](C(=O)NC3CCCC3)N(C(=O)C3CCC3)[C@H]21 (mixture of isomers)	2	60	x
C[C@@H]1CN([C@@H](C)CO)C(=O)c2cc(/C=C/c3ccccc3)cnc2O[C@@H]1CN(C)C(=O)c1cnccn1	2	-4	x
Cc1ccc(S(=O)(=O)N(C)C[C@@H]2OCCCC[C@@H](C)Oc3ccc(NC(=O)Nc4cccc5ccccc45)cc3C(=O)N([C@H](C)CO)C[C@H]2C)cc1	3	-78	x
C[C@@H]1CN([C@@H](C)CO)C(=O)c2cccc(NC(=O)C3CC3)c2O[C@@H]1CN(C)C(=O)Nc1ccc(C(F)(F)F)cc1	4	-89*	-17
COc1ccc2c3c(n(C)c2c1)[C@H](CO)N(C(=O)CN(C)C)CC31CN(Cc2nccs2)C1	1	-10	x
CN1CCN(C(=O)C[C@H]2C[C@@H]3c4cc(NC(=O)Nc5ccc(C(F)(F)F)cc5)ccc4O[C@@H]3[C@@H](CO)O2)CC1	5	-85*	2
C/C=C/c1ccc2c(c1)O[C@@H](CN(C)Cc1cccc(F)c1)[C@@H](C)CN([C@@H](C)CO)S2(=O)=O	-1	-23	x
CC(=O)N1[C@H](CO)[C@@H](c2ccccc2)[C@@H]1CN(CC1CCC1)C(=O)CN(C)C	1	-1	27
COc1ccccc1C#Cc1cnc2c(c1)C(=O)N([C@@H](C)CO)C[C@@H](C)[C@@H](CN(C)C(C)=O)O2	4	4	55
COc1ccccc1NC(=O)N1CCCCN2[C@@H](CO)[C@@H](c3ccc(C#CC4CC4)cc3)[C@@H]2C1	48	-90*	x
OC[C@@H]1[C@@H](c2ccc(C#CC3(O)CCCC3)cc2)[C@@H]2CN(Cc3ccccc3F)CCCCN12	1	-29	21
C(=C\c1ccc(C2[C@@H]3CN(Cc4cccnc4)C[C@H]2N3)cc1)/c1ccccc1 (stereo not given in full)	14	-90*	x
C[C@H]1CN([C@@H](C)CO)C(=O)CCCn2cc(nn2)CO[C@@H]1CN(C)C(=O)c1ccc(N2CCN(C)CC2)cc1	-6	-1	-20
C/C=C/c1ccc2c(c1)O[C@H](CN(C)C(=O)Nc1cccc(F)c1)[C@@H](C)CN([C@@H](C)CO)S2(=O)=O	4	-18	42
Cc1ccc(S(=O)(=O)N(C)C[C@H]2Oc3cc(Br)ccc3S(=O)(=O)N([C@@H](C)CO)C[C@H]2C)cc1	4	10	x
C[C@@H]1CN([C@H](C)CO)C(=O)c2cc(NC(=O)Nc3cccc4ccccc34)ccc2O[C@@H](C)CCCCO[C@@H]1CN(C)S(=O)(=O)c1cccs1	x	-88*	15
CCC(=O)N1[C@@H]2Cn3c(ccc(-c4ccccc4)c3=O)[C@H]1[C@@H](C(=O)N(C)C)[C@@H]2CO	-2	0	24
O=C(C[C@H]1C[C@H]2c3cc(NS(=O)(=O)c4ccc(F)cc4)ccc3O[C@H]2[C@@H](CO)O1)NCc1ccccn1	-3	-1	x
C/C=C/c1ccc([C@H]2[C@H](CO)N3CCCCN(C(=O)Nc4ccc(F)cc4)C[C@@H]23)cc1	44	-4	90
O=C(c1cccnc1)N1CC2(C1)[C@@H](c1ccccc1)[C@@H](CO)N2C(=O)CC1CC1	-5	-87*	x
C[C@@H]1CN([C@H](C)CO)C(=O)c2c(c3ccccc3n2C)-c2ccccc2CO[C@@H]1CN(C)S(=O)(=O)c1ccc(Cl)cc1	x	-81*	69
CC(C)NC(=O)Nc1cccc2c1O[C@@H](CN(C)Cc1ccncc1)[C@@H](C)CN([C@H](C)CO)C2=O	1	-2	-3
CC(C)NC(=O)N(C)C[C@H]1Oc2ccc(NC(=O)C3CC3)cc2C(=O)N([C@@H](C)CO)C[C@H]1C	2	0	5
C[C@H]1CN([C@@H](C)CO)S(=O)(=O)c2ccc(-c3cccc(C#N)c3)cc2O[C@H]1CN(C)C(=O)Nc1cc(F)ccc1F	4	-18	x
SMILES	C diff HTS	Pf Dd2 inh	T cruzi growth
C[C@H]1CN([C@@H](C)CO)C(=O)c2cccc(NC(=O)Nc3ccc(C(F)(F)F)cc3)c2O[C@@H]1CN(C)S(C)(=O)=O	-24	13	x
COc1ccc(S(=O)(=O)N(C)C[C@@H]2OCCCC[C@H](C)Oc3ccc(NS(=O)(=O)c4ccc(Cl)cc4)cc3C(=O)N([C@H](C)CO)C[C@H]2C)cc1	-6	-79	x
O=C(NCC1CC1)[C@@H]1[C@@H](CO)[C@@H]2Cn3c(cccc3=O)[C@H]1N2C(=O)c1ccccc1	-3	4	-18
COc1ccc(S(=O)(=O)Nc2ccc3c(c2)C(=O)N([C@@H](C)CO)C[C@H](C)[C@@H](CN(C)S(=O)(=O)c2ccc(C)cc2)OCCCC[C@H](C)O3)cc1	x	-83*	x
COc1ccc(NC(=O)Nc2ccc3c(c2)[C@@H]2C[C@H](CC(=O)N[C@@H](C)c4ccccc4)O[C@H](CO)[C@@H]2O3)cc1	13	-87*	x
C[C@H]1CN([C@@H](C)CO)S(=O)(=O)c2ccc(C#CC(C)(C)O)cc2O[C@@H]1CN(C)C(=O)CC1CC1	-2	-6	22
COc1ccc(S(=O)(=O)Nc2ccc3c(c2)C(=O)N([C@@H](C)CO)C[C@H](C)[C@@H](CN(C)C(=O)Nc2ccc(C(F)(F)F)cc2)OCCCC[C@@H](C)O3)cc1	-6	-84*	88
COc1ccc(CN(C)C[C@@H]2OCCCC[C@H](C)Oc3ccc(NC(=O)Nc4ccc(C(F)(F)F)cc4)cc3C(=O)N([C@H](C)CO)C[C@H]2C)cc1	-96*	-43	50
C[C@@H]1CN([C@H](C)CO)C(=O)c2cc(NC(=O)Nc3cccc4ccccc34)ccc2O[C@@H](C)CCCCO[C@@H]1CN(C)S(=O)(=O)c1ccc(Cl)cc1	8	-85*	37
O=C(N[C@H]1CC[C@@H](CCn2cc(C3(O)CCCC3)nn2)O[C@@H]1CO)C1CCOCC1	x	-3	35
COc1ccc(NC(=O)N(C)C[C@H]2OCCCC[C@H](C)Oc3ccc(NC(=O)Cc4ccccc4)cc3C(=O)N([C@H](C)CO)C[C@@H]2C)cc1	-1	-29	15
O=C(C[C@@H]1CC[C@H]2[C@@H](COC[C@H](O)CN2C(=O)Nc2ccc(F)cc2)O1)NC1Cc2ccccc2C1	x	-3	60
COc1ccc(NC(=O)Nc2ccc3c(c2)CC(=O)N([C@H](C)CO)C[C@H](C)[C@@H](CN(C)CC2CCCCC2)O3)cc1	-1	-86*	79
C[C@@H](NC(=O)C[C@H]1CC[C@H](NC(=O)C2CCC2)[C@@H](CO)O1)c1ccccc1	x	3	16
Cc1ccc(S(=O)(=O)N(C)C[C@H]2Oc3ccc(NS(C)(=O)=O)cc3CC(=O)N([C@@H](C)CO)C[C@@H]2C)cc1	1	-35	29
C[C@@H]1CN([C@@H](C)CO)S(=O)(=O)c2ccc(C#Cc3ccccc3)cc2O[C@@H]1CN(C)C(=O)Cc1ccccn1	-10	u	67
C[C@@H]1CN([C@@H](C)CO)C(=O)c2cc(NC(=O)C3CC3)ccc2O[C@H]1CN(C)CC1CCCCC1	x	-89*	31
